High-throughput results deposited in PubChem by several laboratories.
RN4220 kill: kills Staphylococcus aureus RN4220. 330,000 tested, 0.33% active. inhibition, % (test concentration not listed). S. aureus RN4220 growth, OD600, 16 h; in the data active = inhibition above about 85%;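 note: plate controls were untreated cells for no effect and reference antibiotic for full effect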
PrP UTR inh: inhibition of PrP 5' UTR reporter expression; inhibition, % (test concentration not listed); cell-based PrP 5' UTR mRNA reporter, plate reader; 340,000 tested, 0.35% active; AID 488862; in the data active = inhibition above about 52%; note: 0 = median of the neutral control wells
ugtP null kill: kills S. aureus RN4220 lacking UgtP; growth inhibition, % (test concentration not listed); 330,000 tested, 0.54% active; S. aureus RN4220 ugtP deletion, OD600 growth, 16 h; in the data active = growth inhibition above about 68%;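 note: plate controls were untreated wells for no effect and antibiotic for full effect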
CCHF vOTU inh: blocks the CCHF virus ovarian tumor domain protease; CCHFV vOTU protease, Pep-AMC fluorescence; inhibition, % at 11.5 µM; 370,000 tested, 0.55% active; AID 651958; in the data active = inhibition above about 30%; note: 0% = vehicle wells with enzyme and 100% = no enzyme wells
PrPC surface inh: reduces human prion protein on the cell surface. cell surface PrPC, TR-FRET read-out. inhibition, % at 13.8 µM. 370,000 tested, 0.43% active. AID 720596; in the data active = inhibition above about 24%; note: 0% = median of the test wells and 100% = reference compound wells
PfHsp40 yeast: rescue of PfHsp40-mediated yeast toxicity; S. cerevisiae expressing PfHsp40, growth rescue, ATP luminescence; growth rescue, % at 12.5 µM; 340,000 tested, 0.68% active; in the data active = growth rescue above about 28%, passing the limit was not always enough;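 note: yeast W303a lacking pdr1 and pdr3 grown in galactose medium; growth measured after three days at 30 °C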
* marks the source's active call; other numbers are inactive results; . = no result given. Shown are actives, neighbours in structure and some others; about 2.1% of the full set was active somewhere.

SMILES | RN4220 kill | PrP UTR inh | ugtP null kill | CCHF vOTU inh | PrPC surface inh | PfHsp40 yeast
O=C(C1=CC(c2coc3ccccc3c2=O)CC(OCCCCO)O1)N1CCOCC1 (stereo unspecified) | 3 | . | -1 | . | . | .
S=C1NC[C@H](CC2CCCCC2)N1CC1CCCCC1 | . | -20 | . | 14 | 3 | 98*
COc1ccc(Cl)cc1CN1CCN(c2nc(C)cc(C)c2C#N)CC1 | 99* | 5 | 100* | 3 | 9 | 0
O=S(=O)(Nc1ccccc1)c1ccc(Oc2ncc(C(F)(F)F)cc2Cl)cc1 | -7 | -4 | 4 | 21 | 5 | 282*
COc1ccccc1Nc1cc(C(=O)NCCCN2CCOCC2)c2ccccc2n1 | 5 | -27 | -5 | -4 | 3 | 68*
Cn1c2c(c(=O)n(C)c1=O)[C@@]1(C(=O)Nc3ccccc31)C(C#N)=C(N)O2 | 87* | -16 | 29 | 22 | 0 | 1
O/N=C/c1cc(Br)ccc1OCc1ccccc1F | . | -26 | . | 17 | 0 | 721*
COc1ccccc1NC(=O)CCSCCC(=O)Nc1ccccc1OC | 4 | -19 | 0 | 8 | 1 | 45*
COc1ccc(-c2nc3c4c(ncn3n2)-c2ccccc2CC42CCCC2)cc1 | . | -24 | . | -7 | 4 | -1
CN(C)CCCNC(=O)C(=NO)c1ccccc1 | -1 | . | -4 | . | . | .
O=C(O)Cn1cc2c(n1)CCCCC2 | 5 | -6 | 2 | -1 | -3 | 30*
COC(=O)C(Cc1ccccc1)NC(=O)[C@@]1(C)CC1C(NC(=O)OCc1ccccc1)c1ccccc1 (stereo partly specified) | -1 | . | 6 | . | . | .
O=C(O)CN1C(=O)/C(=C\c2ccccc2OCc2ccc(Cl)cc2Cl)SC1=S | 58 | 15 | 64 | 21 | 2 | 53*
C[CH2][Hg][S]c1ccccc1C(=O)O | 100* | -11 | 98* | -1 | 10 | -8
CCC[C@@H](CN1CCC[C@H]1CN1C(N)=NC[C@H]1CC(C)C)N1C[C@@H](Cc2ccccc2)N(CCc2ccc(Cl)c(Cl)c2)C1=N | 100* | 1 | 100* | 6 | 0 | 1
Cc1ccc(C(C[N+](=O)[O-])c2c(N)n(C)c(=O)n(C)c2=O)cc1 (stereo unspecified) | . | 5 | . | -2 | 3 | 364*
Nc1nc(SCc2ccc(Cl)cc2Cl)n[nH]1 | -1 | -17 | 0 | 4 | -1 | 0
Cc1ccccc1C=NN1CCN(c2ccccc2)CC1 | 5 | . | 10 | . | . | .
O=C(O)c1ccc(C=NNC(=O)c2cccc3ccccc23)cc1 | . | 36 | . | 12 | -8 | -1
CC(=O)Oc1ccc(-c2csnn2)cc1 | 2 | -25 | -4 | -2 | -4 | 1
CC1(C)SC2C(NC(=O)C(N)c3ccccc3)C(=O)N2C1C(=O)OC1OC(=O)c2ccccc21 (stereo unspecified) | 100* | . | 101* | . | . | .
N#C/C(=C(/O)CCl)c1nc2ccccc2[nH]1 | . | -16 | . | -19 | 27* | 0
COc1ccc(C2CC(c3ccc(Cl)cc3)=NN2c2ccc(S(N)(=O)=O)cc2)cc1 (stereo unspecified) | 94* | -23 | 40 | -103 | -7 | 0
O=C1Nc2ccc(Br)cc2C12NNc1ccccc1O2 (stereo unspecified) | 85 | -65 | 97* | 9 | 2 | 2
Cc1cc(NCc2ccccn2)n2nc(C)c(-c3ccc(Cl)cc3)c2n1 | 1 | -17 | -18 | -6 | -7 | 8
SMILES | RN4220 kill | PrP UTR inh | ugtP null kill | CCHF vOTU inh | PrPC surface inh | PfHsp40 yeast
CC(C)(C)c1ccc(C(=O)NNC(=O)c2ccc(Cl)cc2)cc1 | 3 | -3 | -1 | 5 | -1 | 1
O=C1OC(c2ccccc2)(c2ccccc2)c2ccccc21 | 10 | 6 | 33 | 6 | 1 | 3
COc1cc(O)c(CC=C(C)C)c(O)c1C(=O)CCc1ccc(O)cc1 | 73 | -11 | 92* | 8 | 3 | 210*
CC1CCC(C(=O)NC(C(=O)NCCN2CCC(C)CC2)C(C)C)CC1 (stereo unspecified) | 2 | -15 | -2 | -5 | -1 | 46*
C=C(C)C(=O)Oc1ccc(N=Nc2ccc(C)cc2)ccc1=O | 0 | . | 100* | 12 | -9 | .
Clc1cccc(N/N=C(\Cc2nc3ccccc3[nH]2)c2ccccc2)c1 | . | -1 | . | 6 | 7 | 426*
O=C(C=C1NC2(CCCC2)Cc2ccccc21)N1CCOCC1 | 3 | . | 1 | . | . | .
O=C(NCCC(=O)N1CCN(c2ccccc2O)CC1)c1ccc(Br)cc1 | 5 | 6 | 7 | 12 | 7 | 301*
O=C(Nc1nc(-c2cccs2)cs1)c1ccc(Cl)s1 | 61 | -17 | 94* | 6 | 7 | 0
O=C(N[C@@H](Cc1ccccc1)C(=O)N[C@@H](Cc1ccccc1)C(=O)O)OCc1ccccc1 | . | -25 | . | 2 | -4 | -1
COc1ccc(-c2nnc(NC(=O)c3cc(Cl)ccc3Cl)o2)cc1 | 7 | -4 | 100* | 6 | 1 | 0
O=C(Cc1ccccc1)Nc1ccc(NC(=S)NC(=O)c2ccccc2)cc1 | -1 | -19 | 84* | -2 | 7 | -1
O=C(c1ccc(Br)cc1)C(CN1CCOCC1)c1ccccc1 (stereo unspecified) | 93* | -3 | 100* | 6 | 2 | 1
O=C(NN=C/C=C/c1ccco1)c1cccc([N+](=O)[O-])c1 | 0 | . | 10 | . | . | .
Cc1ccccc1NC(=S)c1nc2ccccc2[nH]1 | -6 | -48 | 6 | 9 | 3 | 17
CCOC1OC(C(=O)N2CCN(Cc3ccc4c(c3)OCO4)CC2)=CC(C(C)(C)C)C1CCCO (stereo unspecified) | 5 | . | 3 | . | . | .
CCCCN1CCC2C=CCC(C(=O)Nc3ccc(Cl)cc3Cl)C2C1=O (stereo unspecified) | 5 | . | 8 | . | . | .
COc1cccc(-n2c(SCc3ccccn3)nc3c(c2=O)SCC3)c1 | 19 | -14 | 23 | 19 | 0 | 62*
O=C(C(=C([O-])c1ccccc1)[n+]1ccccc1)c1ccc([N+](=O)[O-])cc1 | -2 | . | -8 | . | . | .
O=S(=O)(c1c(F)cccc1F)N(CCc1ccc(F)cc1)C[C@@H](O)COCc1ccccc1 | . | 1 | . | 17 | 8 | 114*
CN1C(=CC(=O)C(F)F)C(C)(C)c2ccccc21 | 9 | . | 6 | . | . | .
COc1cc(C(=O)NN=Cc2sc(N3CCOCC3)nc2-c2ccccc2)cc(OC)c1OC | -6 | . | 7 | . | . | .
O=C(CC(=O)c1ccccc1)CS(=O)(=O)c1ccccc1 | 5 | -10 | -3 | 1 | 6 | 60*
O=C(NN=Cc1ccc(OC2CSC2)cc1)c1ccccc1 | 4 | . | -3 | . | . | .
CCN1C(=O)C2C(c3ccc(C)cc3)N3C(=O)N(c4cccc(Cl)c4)C(=O)[C@@]3(CC(C)C)C2C1=O (stereo partly specified) | 2 | . | -4 | . | . | .
